Eight compounds from PubChem BioAssay (NCI) can be followed below.

Each structure is given as a SMILES string. “And” between values parts separate entries of the source, which are not always exact repeats. Equal values may be shown once. Compounds without any hit were thinned out: in the full panel of roughly 79,000, 15% have a hit. The source holds several records for some structures; these can differ, active in one and inactive in another. The source made the active and inactive calls. Rule as the data show it: active = growth inhibition above about 70%; inactive = the rest.

The nature of assay [1]: NCI Yeast Anticancer Drug Screen. Data for the rad50 strain (AID 155).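 Also: 0% = growth of vehicle-only cultures of the same strain.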 The following applies: S. cerevisiae rad50 strain growth inhibition, stronger effect = higher value. The method in brief:
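Genetically altered yeast (DNA repair pathway); compound treatment; growth inhibition vs vehicle ctrl.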

Assay [2] is described as follows: NCI Yeast Anticancer Drug Screen. Data for the mec2-1 strain (AID 157). Conditions: S. cerevisiae mec2-1 strain, stronger effect = higher value. An outline of the steps:
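Cells of the genetically defined mec2-1 yeast strain are incubated with test compound. Inhibition of growth is calculated against vehicle-treated controls.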

Assay [3] can be described thus: NCI Yeast Anticancer Drug Screen. Data for the sgs1 mgt1 strain (AID 161).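 Also: 0% = growth of cultures given vehicle only.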 The following applies: S. cerevisiae sgs1 mgt1 strain, stronger effect = higher value. An outline of the steps:
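Read-out: growth inhibition vs vehicle controls. Cells: mutant yeast strain deficient in DNA damage repair.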

Assay [4] in a line: NCI Yeast Anticancer Drug Screen. Data for the cln2 rad14 strain (AID 165).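 Also: 0% = growth equal to vehicle treated cultures.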 The following applies: S. cerevisiae cln2 rad14 strain, stronger effect = higher value. The method in brief: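 The screen exposed genetically defined yeast (cln2 rad14) to test compounds and scored growth inhibition relative to vehicle-treated controls.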
Assay [5] can be described thus: NCI Yeast Anticancer Drug Screen. Data for the bub3 strain (AID 167). Conditions: S. cerevisiae bub3 mutant strain, stronger effect = higher value. An outline of the steps: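 Yeast carrying a defined mutation is treated with each compound, and growth is compared with that of vehicle-exposed cells to give inhibition.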
Assay [6] in a line: NCI Yeast Anticancer Drug Screen. Data for the mlh1 rad18 strain (AID 175). The following applies: S. cerevisiae mlh1 rad18 strain growth inhibition, stronger effect = higher value. An outline of the steps:
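Compound-treated yeast growth, normalised to vehicle controls. Strain bears defined DNA repair mutations.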

The mark [7] stands for this setting: at 5.0 µM (retest, dose inferred, filed as 0.5).
Setting [8] is: at 50.0 µM (retest, dose inferred, filed as 5.0).

As for `C[C@H](CCC(=O)O)[C@H]1CC[C@H]2[C@@H]3[C@H](O)C[C@@H]4C[C@H](O)CC[C@]4(C)[C@H]3CC[C@]12C`, the growth inhibition in assay [1] (setting [7]) is 24% (inactive); in assay [1] (setting [8]) it was 94% (active); in assay [1] (at 50.0 µM) it was 90% (active); in assay [2] (setting [7]), -14% (inactive); in assay [2] (setting [8]) it was 96% (active); in assay [2] (at 50.0 µM) it was 91.3% (active). The growth inhibition in assay [3] (setting [7]) is 9% (inactive); in assay [3] (setting [8]) it was 96% (active); in assay [3] (at 50.0 µM), 92.3% (active); in assay [4] (setting [7]), 19% (inactive); in assay [4] (setting [8]), 96% (active); in assay [4] (at 50.0 µM), 90.2% (active). In addition, the growth inhibition is -3% (inactive) in assay [5] (setting [7]); 98% (active) in assay [5] (setting [8]); 90.5% (active) in assay [5] (at 50.0 µM); 6% (inactive) in assay [6] (setting [7]); 97% (active) in assay [6] (setting [8]); 90.2% (active) in assay [6] (at 50.0 µM).

As for `C[N+]1(Cc2ccc(Cl)c(Cl)c2)CCCC1C1CCCN(Cc2ccc(Cl)c(Cl)c2)C1` (centres undefined), the growth inhibition is -4% (inactive) in assay [1] (setting [7]); 51% (inactive) in assay [1] (setting [8]); 6.55% (inactive) and -11.7% (inactive) in assay [1] (at 50.0 µM); -2% (inactive) in assay [2] (setting [7]); 59% (inactive) in assay [2] (setting [8]); -3.95% (inactive) and 3.6% (inactive) in assay [2] (at 50.0 µM). Besides, the growth inhibition in assay [3] (setting [7]) was 3% (inactive); in assay [3] (setting [8]) it was 80% (active); in assay [3] (at 50.0 µM), 5.3% (inactive) and 14% (inactive); in assay [4] (setting [7]) it was -11% (inactive); in assay [4] (setting [8]), 27% (inactive); in assay [4] (at 50.0 µM) it was -15.3% (inactive) and 42.5% (inactive). Also, the growth inhibition in assay [5] (setting [7]) is -1% (inactive); in assay [5] (setting [8]), 61% (inactive); in assay [5] (at 50.0 µM), 22.2% (inactive) and 15.3% (inactive); in assay [6] (setting [7]) it was -2% (inactive); in assay [6] (setting [8]), 76% (active); in assay [6] (at 50.0 µM), 29.1% (inactive) and 48.3% (inactive).

As for `CC(C)=CCC(O)C1=CC(=O)c2c(O)ccc(O)c2C1=O` (centres undefined), the growth inhibition in assay [1] (setting [7]) is 44% (inactive); in assay [1] (setting [8]) it was 59% (inactive); in assay [1] (at 50.0 µM), 9.15% (inactive) and 87.9% (active) and 4.05% (inactive); in assay [2] (setting [7]), 46% (inactive); in assay [2] (setting [8]), 66% (inactive); in assay [2] (at 50.0 µM), 15.9% (inactive) and 90.7% (active) and 54.8% (inactive). Also, the growth inhibition was 43% (inactive) in assay [3] (setting [7]); 92% (active) in assay [3] (setting [8]); 12.4% (inactive) and 91.5% (active) and 30.6% (inactive) in assay [3] (at 50.0 µM); 59% (inactive) in assay [4] (setting [7]); 94% (active) in assay [4] (setting [8]); 16.1% (inactive) and 89.1% (active) and 33.1% (inactive) in assay [4] (at 50.0 µM). Besides, the growth inhibition in assay [5] (setting [7]) is 62% (inactive); in assay [5] (setting [8]), 87% (active); in assay [5] (at 50.0 µM) it was 22.6% (inactive) and 88% (active) and 36.5% (inactive); in assay [6] (setting [7]), 43% (inactive); in assay [6] (setting [8]), 60% (inactive); in assay [6] (at 50.0 µM), 26.6% (inactive) and 85.2% (active) and 9.65% (inactive).

For the compound `c1ccc2c(c1)[nH]c1c(N3CCOCC3)nnc(N3CCOCC3)c12`, the growth inhibition was 2% (inactive) in assay [1] (setting [7]); 1% (inactive) in assay [1] (setting [8]); 35.5% (inactive) in assay [1] (at 50.0 µM); -5% (inactive) in assay [2] (setting [7]); 3% (inactive) in assay [2] (setting [8]); 44% (inactive) in assay [2] (at 50.0 µM). Also, the growth inhibition in assay [3] (setting [7]) was -2% (inactive); in assay [3] (setting [8]), 0% (inactive); in assay [3] (at 50.0 µM) it was 77.8% (active); in assay [4] (setting [7]) it was -2% (inactive); in assay [4] (setting [8]) it was -5% (inactive); in assay [4] (at 50.0 µM) it was 35.3% (inactive). The growth inhibition in assay [5] (setting [7]) was 0% (inactive); in assay [5] (setting [8]), -1% (inactive); in assay [5] (at 50.0 µM), 47.1% (inactive); in assay [6] (setting [7]), -6% (inactive); in assay [6] (setting [8]), -6% (inactive); in assay [6] (at 50.0 µM), 83% (active).

For the compound `CCCN(CCC)C(=S)N/N=C/c1ccccn1`, the growth inhibition in assay [1] (setting [7]) was 99% (active); in assay [1] (setting [8]), 99% (active); in assay [1] (at 50.0 µM), 90.5% (active); in assay [2] (setting [7]) it was 99% (active); in assay [2] (setting [8]), 100% (active); in assay [2] (at 50.0 µM) it was 93.1% (active). Moreover, the growth inhibition is 98% (active) in assay [3] (setting [7]); 99% (active) in assay [3] (setting [8]); 92.4% (active) in assay [3] (at 50.0 µM); 98% (active) in assay [4] (setting [7]); 100% (active) in assay [4] (setting [8]); 93.5% (active) in assay [4] (at 50.0 µM). In addition, the growth inhibition is 99% (active) in assay [5] (setting [7]); 100% (active) in assay [5] (setting [8]); 92.5% (active) in assay [5] (at 50.0 µM); 99% (active) in assay [6] (setting [7]); 99% (active) in assay [6] (setting [8]); 89.8% (active) in assay [6] (at 50.0 µM).

`O=[N+]([O-])c1ccc(SSc2ccc([N+](=O)[O-])cc2)cc1`: the growth inhibition in assay [1] (setting [7]) was 35% (inactive) and 88% (active); in assay [1] (setting [8]), 98% (active); in assay [1] (at 50.0 µM), 98.2% (active) and 65.7% (inactive); in assay [2] (setting [7]) it was 70% (active) and 99% (active); in assay [2] (setting [8]) it was 99% (active); in assay [2] (at 50.0 µM), 98.9% (active) and 38.1% (inactive). Moreover, the growth inhibition in assay [3] (setting [7]) is 91% (active) and 87% (active); in assay [3] (setting [8]) it was 99% (active) and 98% (active); in assay [3] (at 50.0 µM), 99% (active) and 68.8% (inactive); in assay [4] (setting [7]), 27% (inactive) and 65% (inactive); in assay [4] (setting [8]), 97% (active); in assay [4] (at 50.0 µM), 93.7% (active) and -34.6% (inactive). Moreover, the growth inhibition is 58% (inactive) and 98% (active) in assay [5] (setting [7]); 99% (active) in assay [5] (setting [8]); 98.5% (active) and 49.2% (inactive) in assay [5] (at 50.0 µM); 70% (active) and 87% (active) in assay [6] (setting [7]); 98% (active) in assay [6] (setting [8]); 98.3% (active) and 69.6% (inactive) in assay [6] (at 50.0 µM).

In the case of `CC(C)(C)OC(=O)NOc1ccc([N+](=O)[O-])cc1[N+](=O)[O-]`, the growth inhibition in assay [1] (setting [7]) was 22% (inactive); in assay [1] (setting [8]), 99% (active); in assay [1] (at 50.0 µM), 98.7% (active) and 99.5% (active); in assay [2] (setting [7]), 4% (inactive); in assay [2] (setting [8]), 100% (active); in assay [2] (at 50.0 µM), 99.5% (active) and 99.7% (active). Further, the growth inhibition was 38% (inactive) in assay [3] (setting [7]); 100% (active) in assay [3] (setting [8]); 99.5% (active) in assay [3] (at 50.0 µM); 8% (inactive) in assay [4] (setting [7]); 99% (active) in assay [4] (setting [8]); 97.2% (active) and 99.5% (active) in assay [4] (at 50.0 µM). The growth inhibition is 9% (inactive) in assay [5] (setting [7]); 99% (active) in assay [5] (setting [8]); 99.2% (active) and 99.5% (active) in assay [5] (at 50.0 µM); 68% (inactive) in assay [6] (setting [7]); 97% (active) in assay [6] (setting [8]); 99.2% (active) and 99.7% (active) in assay [6] (at 50.0 µM).

Regarding `O=c1c(O)cccc2cc(O)c(O)c(O)c12`, the growth inhibition in assay [1] (setting [7]) was 9% (inactive) and 29% (inactive); in assay [1] (setting [8]) it was 90% (active) and 98% (active); in assay [1] (at 50.0 µM), 89.2% (active) and 90.3% (active); in assay [2] (setting [7]), -22% (inactive) and 25% (inactive); in assay [2] (setting [8]), 94% (active) and 98% (active); in assay [2] (at 50.0 µM), 91.4% (active) and 91.2% (active). Further, the growth inhibition in assay [3] (setting [7]) was -4% (inactive) and 36% (inactive); in assay [3] (setting [8]), 92% (active) and 98% (active); in assay [3] (at 50.0 µM), 89.7% (active) and 91.3% (active); in assay [4] (setting [7]) it was 12% (inactive) and 6% (inactive); in assay [4] (setting [8]) it was 91% (active) and 97% (active); in assay [4] (at 50.0 µM) it was 85.5% (active) and 87.5% (active). Further, the growth inhibition in assay [5] (setting [7]) is 5% (inactive) and 29% (inactive); in assay [5] (setting [8]), 94% (active) and 97% (active); in assay [5] (at 50.0 µM), 87% (active) and 90.2% (active); in assay [6] (setting [7]), -4% (inactive) and 48% (inactive); in assay [6] (setting [8]), 93% (active) and 97% (active); in assay [6] (at 50.0 µM) it was 87.2% (active) and 91.1% (active).
